The assay is described as follows: small molecules boosting NK-mediated OVCAR3 lysis – imaging, primary NK cells, calcein-AM imaging, primary screen (AID 1508625).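 For z-score: more negative robust z means stronger NK killing of tumor cells.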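 Note: compound given to NK cells 16 h before adding targets at 1.5 to 1 ratio.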 The following applies: OVCAR3 lysis by primary NK cells, at 5 µM; z-score: measured here: robust Z-score, single-point normalisation.

Molecules are shown by their SMILES.

As to `Cc1c(C(=O)NC(C)C)oc2ccc(S(=O)(=O)N3CCOCC3)cc12`, the corrected activity, negative = more killing was -3.41% and the z-score is -0.849.
On the same counts, the results for `Cc1ccc(C(=O)O)c(C(=O)Nc2cccnc2)c1` are -0.349% and -0.143.
As to `O=C(CCn1c(=S)[nH]c2ccccc2c1=O)NCCc1ccc(Cl)cc1`, the corrected activity, negative = more killing is -2.39% and the z-score is -0.633.
`O=C1c2cccc([N+](=O)[O-])c2C(=O)N1C1C(=O)N(c2cccc(C(F)(F)F)c2)C1c1ccc(F)cc1` (centres undefined): the corrected activity, negative = more killing is -1.05% and the z-score is -0.327.
Take `Cc1ccc(-c2coc3c(C)c4oc(=O)c5c(c4cc23)CCC5)cc1`: the corrected activity, negative = more killing was -5.02% and the z-score is -1.5.
As to `CCOC(=O)Cc1ccc(N(Cc2ccccc2)S(=O)(=O)c2cc(C)ccc2C)cc1`, the corrected activity, negative = more killing was -11.3% and the z-score was -3.06.
With `c1ccc(-c2ccccc2OCCN2CCNCC2)cc1`, the corrected activity, negative = more killing was 1.89% and the z-score is 1.05.
In the case of `O=C(CSCc1ccccc1Cl)NCCc1ccc(Cl)cc1`, the corrected activity, negative = more killing is -1.86% and the z-score was -0.502.
With `O=C(Nc1ccccc1-c1nc2ccccc2[nH]1)c1ccc(S(=O)(=O)N2CCCC2)cc1`, the corrected activity, negative = more killing is 0.864% and the z-score is 0.306.
Consider `O=C(NC1CCCCC1)c1nn2c(C(F)(F)F)cc(-c3ccco3)nc2c1Br`, for which the corrected activity, negative = more killing is -4.13% and the z-score was -1.55.
On the same counts, the results for `COC(=O)c1ccc(NC(=O)CN2CCN(CC#N)CC2)cc1` are -5.45% and -2.05.
On to `COc1ccc([N+](=O)[O-])cc1N=Cc1ccc(N(C)C)cc1`, for which the corrected activity, negative = more killing was -10% and the z-score was -2.12.
Turning to `COc1cccc(-n2c(SCC(=O)Nc3ccccc3F)nc3c([nH]c4ccccc43)c2=O)c1`, the corrected activity, negative = more killing is -10.8% and the z-score is -2.69.
On to `Cc1ccccc1NC(=O)OCc1ccccc1`, for which the corrected activity, negative = more killing is -1.84% and the z-score was -1.03.
For `COc1c(Cl)cccc1NC(=O)c1cccc2ccccc12`, the corrected activity, negative = more killing was -3.52% and the z-score is -1.31.
On the same counts, the results for `O=C(O)c1cccc(N2C(=O)c3ccc(C(=O)c4ccc5c(c4)C(=O)N(c4cccc(C(=O)O)c4)C5=O)cc3C2=O)c1` are -1.17% and -0.363.
In the case of `O=C1C(=O)N(Cc2cccnc2)C(c2ccncc2)C1=C(O)c1ccc(F)cc1` (centres undefined), the corrected activity, negative = more killing was -3.73% and the z-score is -1.62.
Regarding `CC(=NNC(=S)Nc1cccc(C)c1)c1cccc(N)c1`, the corrected activity, negative = more killing is -5.28% and the z-score was -2.08.
As for `CCC(=O)c1ccc(OCC(=O)O)c(OC)c1`, the corrected activity, negative = more killing was -0.458% and the z-score is -0.171.
In the case of `Cc1ccc(N2CC(C(=O)Nc3cccc(C)n3)CC2=O)cc1` (centres undefined), the corrected activity, negative = more killing is -3% and the z-score was -1.13.
Turning to `c1ccc(OCCCc2nc(-c3ccccn3)no2)cc1`, the corrected activity, negative = more killing is -2.46% and the z-score was -1.37.
On to `O=C(c1ccc2c(=O)n(Cc3ccco3)c(=S)[nH]c2c1)N1CCOCC1`, for which the corrected activity, negative = more killing is -3.78% and the z-score is -1.2.
For `Cc1cc(Br)cc2c(N=NC(=O)c3ccccc3)c(O)[nH]c12`, the corrected activity, negative = more killing was -1.64% and the z-score is -0.646.
For `CN1C(=O)c2ccccc2C(C(=O)Nc2ccc3c(c2)OCCO3)C1c1cccs1` (centres undefined), the corrected activity, negative = more killing is -7.21% and the z-score is -1.79.
On the same counts, the results for `CCC(SC1=NCCS1)C(=O)Nc1ccc(S(N)(=O)=O)cc1` (centres undefined) are -2.81% and -1.06.
The like results for `O=C(CCn1c(=O)c2sccc2n(Cc2cc(=O)n3ccccc3n2)c1=O)NCc1ccc2c(c1)OCO2` were, in that order, -7.55% and -2.14.
Consider `CCCOc1cccc(C(=O)Nc2ccc3nn(-c4ccc(OC)cc4)nc3c2)c1`, for which the corrected activity, negative = more killing was -3.41% and the z-score is -1.21.
`O=C(c1ccccc1Br)N1N=C(c2ccccc2)CC1(O)C(F)(F)F` (centres undefined): the corrected activity, negative = more killing was -3.24% and the z-score is -1.24.
Turning to `COc1ccc(-c2csc(Nc3ccc(NC(C)=O)cc3)n2)cc1OC`, the corrected activity, negative = more killing was 1.84% and the z-score is 0.823.
Consider `COC(=O)c1cc(OC)c(OC)cc1NC(=O)c1cc(Cl)ccc1Cl`, for which the corrected activity, negative = more killing is -1.51% and the z-score is -0.842.
`CC1CC(C)CN(C(=O)c2c[nH]c3ccc(S(=O)(=O)N4CCOCC4)cc3c2=O)C1` (centres undefined): the corrected activity, negative = more killing was -2.85% and the z-score was -1.04.
The like results for `COC(=O)c1cc(Cl)c(NC(=O)c2cc3ccccc3oc2=O)cc1OC` were, in that order, -1.77% and -0.79.
Consider `Cc1c(Cl)cccc1NC(=O)c1sc2ncn(CC(=O)N3CCOCC3)c(=O)c2c1C`, for which the corrected activity, negative = more killing was 0.676% and the z-score is 0.246.
With `COc1cccc(C(=O)N2CCN(C(=O)c3ccccc3OC)CC2)c1`, the corrected activity, negative = more killing was -2.57% and the z-score is -1.15.
Regarding `O=C1C(=Cc2ccccc2)SC(=S)N1C1CCS(=O)(=O)C1` (centres undefined), the corrected activity, negative = more killing is -2.25% and the z-score is -0.887.
`CCSc1nnc(NC(=O)CSc2nc3c(c(=O)n2-c2ccccc2OC)SCC3)s1`: the corrected activity, negative = more killing was -4.89% and the z-score was -1.22.
As for `COc1ccccc1C(=O)CC1(O)C(=O)Nc2ccccc21` (centres undefined), the corrected activity, negative = more killing was -4.9% and the z-score is -1.82.
With `CN(C)CCSc1nnnn1-c1ccccc1`, the corrected activity, negative = more killing was -4.18% and the z-score was -1.86.
With `Cc1ccc(NC(=O)CCNC(=O)Cn2cnc3ccccc3c2=O)c(Br)c1`, the corrected activity, negative = more killing was -0.469% and the z-score was -0.149.
With `COCCNCCCOc1cccc(Br)c1`, the corrected activity, negative = more killing was -1.7% and the z-score was -0.634.
In the case of `Cc1ccc(-n2ncc3c(=O)[nH]c(SCC(C)C)nc32)cc1C`, the corrected activity, negative = more killing was -9.35% and the z-score is -2.29.
As to `Cn1c(SCC(=O)c2ccccc2)nc2c([nH]c3ccccc32)c1=O`, the corrected activity, negative = more killing was -5.65% and the z-score was -1.41.
As for `O=C(Nc1ccc2oc(-c3cccc4c(Br)cccc34)nc2c1)c1ccccc1[N+](=O)[O-]`, the corrected activity, negative = more killing was -6.04% and the z-score was -2.14.
On the same counts, the results for `Cc1cc(Nc2ncnc3sc4c(c23)CCCC4)ccc1Br` are -1.91% and -1.03.
Take `Cc1cc(C)cc(NS(=O)(=O)c2ccc3[nH]cc(C(=O)NCc4cccs4)c(=O)c3c2)c1`: the corrected activity, negative = more killing was -6.12% and the z-score was -1.5.
As to `CC(C)c1ccc(CNc2c([N+](=O)[O-])c(=O)oc3ccccc23)cc1`, the corrected activity, negative = more killing was -0.839% and the z-score is -0.312.
The like results for `CCOC(=O)c1ccc2c(c1)[C@@H]1C=CC[C@@H]1[C@H](c1ccccc1C(F)(F)F)N2` were, in that order, -3.03% and -0.905.
